TR SRC2 fluor cs = alters Texas Red total fluorescence, flagging assay interference | TRb/SRC2 Texas Red total fluorescence interference | Potency, µM (highest dose often 106 µM), for the others: top-dose fluorescence change, negative = quenching | 280,000 tested, 0.29% active; active means well fitted curve in either direction with a large enough effect; inconclusive means small, poorly fitted or top-dose-only effect; further: potency means the concentration at half of the fitted maximal effect; on the % scale 0 is the no-effect control and ±100 the full control effect
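Flags fluorescent or light-absorbing compounds by total fluorescence, S + 2P, at 555 nm excitation and 632 nm emission. Mixture: 20 nM Texas Red SRC2 peptide, 0.6 uM human TRb LBD, 1 uM T3, 5% DMSO; compound exposure 5 h at ambient temperature.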
CBFb-RUNX1 inh = CBF-beta/RUNX1 interaction disruption; Potency, µM (series often up to 59.8 µM), inactives show top-dose activity, negative = inhibition, most hits filed as inhibitors; AlphaScreen CBFb-His/RUNX1-biotin binding, biochemical; 230,000 tested, under 10 active; further: % of control where 0% means no effect
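Room-temperature protein-protein interaction test with 30 nM each of His-tagged CBF-beta and biotinylated RUNX1, 15 min with compound, then 90 min with nickel plus streptavidin beads. Signal read in AlphaScreen mode.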
ERG-DNA inh = inhibitors of human ERG Ets domain-DNA interaction; P11308; fluorescence polarization, His-ERG Ets domain / labelled DNA; Potency, µM (series often up to 76.9 µM), for inactives: top-dose FP activity, negative = inhibition, hits mostly inhibitors; 370,000 tested, 0.028% active; AID 624246; active means well fitted inhibition curve with a large enough effect in the polarisation, with a control signal flat; inconclusive means small, poorly fitted or top-dose-only effect, or effect the other way, or a change in a side signal; inactive means no such curve, though single readings can be large or run the other way; the % refers to the polarisation;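 further: polarization taken with two DNA probes labelled with fluorescein and Texas red; potency means the concentration at half of the fitted maximal effect; % of control where 0% means no effect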
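His-tagged ERG Ets domain (1 uM in the protein solution; 300mM KCl, 50mM Tris-HCl, 1mM EDTA, 1mM DTT, pH 7.5) received compound, then a probe mix of 5 nM fluorescein-DNA and 100nM Texas-615-DNA. Fluorescence polarization was read for both dyes.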
TRb-SRC2 inh = inhibitors of human thyroid hormone receptor beta-SRC2 interaction. P10828. TRbeta-SRC2 peptide binding, fluorescence polarization; receptor liganded with 1 µM T3. Potency, µM (highest dose often 106 µM), for inactives: at the top dose activity change, negative = inhibition, hits mostly inhibitors. 280,000 tested, 0.065% active. AID 1469;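 further: potency means the concentration at half of the fitted maximal effect; plate controls were bound peptide for no effect and peptide without receptor for full effect; nearly all actives have a fitted effect of over 50% in size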
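Each compound concentration gave % activity, normalized to unbound and bound Texas Red SRC2 controls, from polarization read after 5 hr ambient incubation with T3-loaded human TRb LBD.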
RGS12 GoLoco inh = RGS12 GoLoco-Gai1 interaction inhibition | P63096 | Gai1:RGS12 GoLoco peptide FP, rhodamine, 10 min | Potency, µM (doses to about 61.6 µM), for inactives: top-dose activity, negative = inhibition, most hits filed as inhibitors | 230,000 tested, 0.44% active | AID 880; active means well fitted inhibition curve with a large enough effect, not every such curve was filed as active; inactive means no such curve, though single readings can be large or run the other way; further: potency means the concentration at half of the fitted maximal effect; on the % scale 0 is the no-effect control and ±100 the full control effect; nearly all actives have a fitted effect of over 30% in size
Target sequence (P63096 whole entry, looked up): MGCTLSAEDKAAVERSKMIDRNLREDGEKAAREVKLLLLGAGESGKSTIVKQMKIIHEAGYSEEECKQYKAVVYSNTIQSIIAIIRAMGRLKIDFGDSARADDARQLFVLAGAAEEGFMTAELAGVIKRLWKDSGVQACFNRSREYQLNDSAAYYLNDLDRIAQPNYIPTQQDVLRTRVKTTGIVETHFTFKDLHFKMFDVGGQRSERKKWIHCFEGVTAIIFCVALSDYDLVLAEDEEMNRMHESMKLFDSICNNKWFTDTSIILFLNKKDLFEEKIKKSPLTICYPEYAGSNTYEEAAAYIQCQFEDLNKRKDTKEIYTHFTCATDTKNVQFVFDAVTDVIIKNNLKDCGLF
* hit, by the source's call; ? = inconclusive; . = not tested or not shown; ! = not confirmed by another sample; [ ] = another dose, or the depositor's remark. This excerpt belongs to a sample that is enriched for hits. Unless noted, the call rests on the fitted dose curve; in most records, active means well fitted curve in the direction sought with a large enough effect; inconclusive means small, poorly fitted or top-dose-only effect, or another doubt; inactive means no such curve, though single readings can be large; an effect the other way counts as inactive or inconclusive.

SMILES	TR SRC2 fluor cs	CBFb-RUNX1 inh	ERG-DNA inh	TRb-SRC2 inh	RGS12 GoLoco inh
CCCCCCC[n+]1ccc(-c2cc[n+](CCCCCCC)cc2)cc1	-3%	3%	5%	3%	7.9µM*!
O=C(O)c1ccccc1-c1c2cc(Br)c(=O)cc-2oc2[c]([Hg])c(O)c(Br)cc12	45µM*[fluorescent]	-8%[21.7 µM]	.	20µM*!	1.1µM*
O=P(Oc1ccccc1)(Oc1ccccc1)Oc1ccccc1	-2%[201 µM]	.	.	-4%[201 µM]	.
CC(=O)[O][Hg][c]1ccccc1	3%[201 µM]	18%	.	-8%[201 µM]	1.6µM*!
CCC(=O)OC1CCC2C3CCC4=CC(=O)CC[C@@]4(C)C3CC[C@]12C (stereo partly drawn)	0%	-6%	.	5%	14µM*
COc1cccc(C2CCN(CC(=O)Nc3cc(Cl)ccc3OC)CC2O)c1 (stereo not drawn)	.	.	20µM*	.	.
CCOP(=S)(Oc1cnc(C(C)(C)C)nc1)OC(C)C (stereo not drawn)	-1%[201 µM]	.	.	-2%[201 µM]	.
C=C[C@@H]1CN2CC[C@H]1CC2[C@H](O)c1ccnc2ccccc12 (stereo partly drawn)	.	.	.	.	-5%[14.2 µM]
O=C(O)C1(O)c2ccccc2-c2ccc(Cl)cc21 (stereo not drawn)	2%[201 µM]	.	.	6%[201 µM]	.
CN(C)[C@@H]1C(=O)C(C(N)=O)=C(O)[C@@]2(O)C(=O)C3=C(O)c4c(O)cccc4[C@@](C)(O)[C@H]3[C@H](O)[C@@H]12	16µM*![quencher]	.	?	?	-33%
COc1cc2c(cc1OC)-c1c(OC)c(OC)cc3c1C(C2)N(C)CC3 (stereo not drawn)	1%	-9%	-9%	-19%	4%
CNC(=O)OCCc1n(C)cc[n+]1C	-1%	3%	-9%	-8%	1.6µM*
NC(Cc1cc(O)c(O)cc1O)C(=O)O (stereo not drawn)	11µM*[quencher]	.	.	13%	14µM*
Cn1cc(-c2ccccc2)c(=O)c(-c2cccc(C(F)(F)F)c2)c1	2%[201 µM]	.	.	6%[201 µM]	.
CCOC(=O)C1CCCN(c2ccc([N+](=O)[O-])c3nonc23)C1 (stereo not drawn)	50µM*[fluorescent]	-11%	3.2µM*	?	16µM*
CCNc1nc(NCC)nc(SC)n1	-15%[201 µM]	.	.	-10%[201 µM]	.
CCCCC(CC)COC(=O)Cl (stereo not drawn)	1%[201 µM]	.	.	2%[201 µM]	.
Nc1c(Cl)c(F)nc(OCC(=O)O)c1Cl	-2%[201 µM]	.	.	-2%[201 µM]	.
CC(COc1ccc(Oc2ccccc2)cc1)Oc1ccccn1 (stereo not drawn)	0%[201 µM]	.	.	-2%[201 µM]	.
O=C1NC(=O)N(c2ccccc2F)C(=O)/C1=C/c1ccc(Sc2nc3ccccc3[nH]2)o1	45µM*[fluorescent]	?	154%	?	-180%
C[C@]12CC[C@H](O)CC1=CC[C@@H]1[C@@H]2CC[C@]2(C)C(=O)CC[C@@H]12	.	.	18%	.	.
CCN1C(=O)C(=C/C=C/c2ccco2)C(=O)N(CC)C1=S	28µM*[fluorescent]	?	153%	?	-55%
CCOP(=S)(OCC)OC(Cl)C(Cl)(Cl)Cl (stereo not drawn)	-3%[201 µM]	.	.	-5%[201 µM]	.
C[C@H]1CC[C@@]2(NC1)O[C@@H]1C[C@@H]3[C@@H]4CC=C5C[C@@H](O)CC[C@]5(C)[C@@H]4CC[C@]3(C)[C@H]1[C@@H]2C	.	.	.	.	4%[14.2 µM]
CC(C)N1C(=O)/C(=C/C=C/c2ccco2)C(=O)N(Cc2ccco2)C1=O	-7%	?	?	19%	174%
SMILES	TR SRC2 fluor cs	CBFb-RUNX1 inh	ERG-DNA inh	TRb-SRC2 inh	RGS12 GoLoco inh
NCCc1cc(O)c(O)cc1O	4%	.	?	40µM*!	25µM*
O=C(O)CN1CCN(CC(=O)O)CC(=O)[O][Hg][O]C(=O)C1	.	.	.	.	0.45µM*
O=C(O)c1cc[c]([Hg][Cl])cc1	-5%	1%	6%	2%	1.3µM*
CN1C[C@H](CO)C=C2c3cccc4[nH]cc(c34)C[C@H]21	0%	-6%	-13%	-5%	13µM*
Cc1cccc(N2C(=O)NC(=O)/C(=C\c3cnc(-c4ccccc4)nc3)C2=O)c1	1.3µM*[quencher]	-6%	0%	-30%[53 µM]	28%
COc1ccc(CCN)cc1O	0%	-19%	-2%	5%	11%
CC[n+]1c(-c2ccccc2)c2cc(N)ccc2c2ccc(N)cc21	45µM*![fluorescent]	?	16µM*	35µM*!	5.6µM*
CC1CC[C@@]2(NC1)OC1CC3C4CC[C@@H]5CC(O)CC[C@@]5(C)C4CC[C@]3(C)C1C2C (stereo partly drawn)	-1%	3%	.	-1%	32µM*
C[C@]12CCC(=O)C=C1CC[C@@H]1C2CC[C@]2(C)C(=O)CCC12 (stereo partly drawn)	.	.	-7%	.	.
CN1C(=O)N(C)C(=O)C(CCc2ccncc2)(CCc2ccncc2)C1=O	-1%	6%	2%	-4%	17%
Cc1ccccc1CO[C@@H]1C[C@@]2(C(C)C)CC[C@]1(C)O2	1%[201 µM]	.	.	-6%[201 µM]	.
O=C(O)CCn1cc(C=C2C(=O)NC(=S)NC2=O)c(-c2ccccc2)n1	-1%	-7%	5%	7%	28µM*
C[C@H]1[C@H](c2ccc(Cl)cc2)SC(=O)N1C(=O)NC1CCCCC1	4%[201 µM]	.	.	6%[201 µM]	.
O=C1C=Cc2ccccc2C1=O	?	-29%	.	?	-22%
O=C1NC(=O)N(c2ccccc2)C(=O)/C1=C/c1ccc(Sc2ccccc2)o1	22%	11%	?	?	46%
C/C=C(\C)C(=O)N[C@@H](c1ccccc1)[C@@H](O)C(=O)O[C@H]1C[C@@]2(O)[C@@H](OC(=O)c3ccccc3)C3[C@](C)(C(=O)[C@H](OC(C)=O)C(=C1C)C2(C)C)[C@@H](O)C[C@H]1OC[C@@]31OC(C)=O (stereo partly drawn)	-1%	-5%	1%	0%	.
CC1=NCCc2c1[nH]c1cc(O)ccc21	3%	?	-4%	6%	28µM*!
COc1cc(Cl)c(OC)cc1Cl	-1%[201 µM]	.	.	0%[201 µM]	.
CC(=O)O[C@H]1C(=O)[C@@]2(C)C([C@H](OC(=O)c3ccccc3)[C@]3(O)C[C@H](OC(=O)[C@H](O)[C@@H](NC(=O)c4ccccc4)c4ccccc4)C(C)=C1C3(C)C)[C@]1(OC(C)=O)CO[C@@H]1C[C@@H]2OC(=O)[C@H](C)NC(=O)c1ccc(-c2c3ccc(=O)cc-3oc3cc(O)ccc23)c(C(=O)O)c1 (stereo partly drawn)	20%[11.2 µM]	?	.	-1%[11.2 µM]	2µM*
CCOP(=S)(OCC)SCC(=O)NC(C)C	-3%[201 µM]	.	.	5%[201 µM]	.
c1cc(CCN2CCCC2)ccn1	-5%	-6%	-6%	-9%	7.1µM*
Cc1cc(C(C#N)c2ccc(Cl)cc2)c(Cl)cc1NC(=O)c1cc(I)cc(I)c1O (stereo not drawn)	45µM*[quencher]	.	11%	?	.

Source: PubChem
